Results on 13 compounds are retold here after ChEMBL document CHEMBL5606458, “ASAP - ZIKV NS2B-NS3 protease fluorescence single point” (2024).

Out of some 2,700 compounds screened, about 160 (5.9%) showed an effect of 50% or more. The sample as a whole holds a higher share of strong results than the screen did.

This experiment addresses Nonstructural protein 3 (Zika virus) (UniProt A0A024AXB9).

Chain of Nonstructural protein 3 (Zika virus) (A0A024AXB9 as listed by the source): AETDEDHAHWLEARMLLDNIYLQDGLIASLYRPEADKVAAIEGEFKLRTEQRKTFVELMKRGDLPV

In the case of `CCCC[C@H](NC(C)=O)C(=O)N[C@H](C(=O)NCc1ccc(CN)cc1)c1ccc(OCc2ccccc2)cc1`, the inhibition (in general, the drop in the measured response relative to a control, in per cent) by setting is: (PRVABC59, Concentration 49.5 uM, Number of replicates 2.0, Standard deviation 3.0246149725930045 %) 4.96%; (PRVABC59, Concentration 99.01 uM, Number of replicates 2.0, Standard deviation 5.4426160865401085 %) 91.7%; (PRVABC59, Concentration 198.0 uM, Number of replicates 2.0, Standard deviation 0.23672907001683724 %) 97.8%.
Regarding `CCCCCC(=O)N[C@H](C(=O)NCc1cccc(CN)c1)C1CCCCC1`, the inhibition is, setting by setting: (PRVABC59, Concentration 49.5 uM, Number of replicates 2.0, Standard deviation 0.08302069360936502 %) -2.7%; (PRVABC59, Concentration 99.01 uM, Number of replicates 2.0, Standard deviation 0.655862366837183 %) -1.9%; (PRVABC59, Concentration 198.0 uM, Number of replicates 2.0, Standard deviation 0.31962821211509684 %) 41.3%.
Regarding `CCCC[C@H](NC(C)=O)C(=O)N[C@H](C(=O)Nc1ccc(C(N)=O)cc1)c1ccc(OCc2ccccc2)cc1`, the inhibition was -1.83% (PRVABC59, Concentration 49.5 uM, Number of replicates 2.0, Standard deviation 1.0117053428289626 %); 1.23% (PRVABC59, Concentration 99.01 uM, Number of replicates 2.0, Standard deviation 0.9364545471831264 %); 17.7% (PRVABC59, Concentration 198.0 uM, Number of replicates 2.0, Standard deviation 0.5455676889131452 %).
Take `CCCC[C@H](NC(C)=O)C(=O)N[C@H](C(=O)NCc1ccc(CN)cc1)c1ccccc1`: the inhibition is, setting by setting: (PRVABC59, Concentration 49.5 uM, Number of replicates 2.0, Standard deviation 2.0326302034025616 %) 1.09%; (PRVABC59, Concentration 99.01 uM, Number of replicates 2.0, Standard deviation 38.99982941752366 %) 27.9%; (PRVABC59, Concentration 198.0 uM, Number of replicates 2.0, Standard deviation 3.137845684278008 %) 79.1%.
Turning to `CCCC[C@H](NC(C)=O)C(=O)N[C@@H](C(=O)NCc1ccc(C(N)=O)cc1)c1ccc(OCc2ccccc2)cc1`, the inhibition is, setting by setting: (PRVABC59, Concentration 49.5 uM, Number of replicates 2.0, Standard deviation 1.682765526064386 %) -0.555%; (PRVABC59, Concentration 99.01 uM, Number of replicates 2.0, Standard deviation 1.8317792493099265 %) 2.22%; (PRVABC59, Concentration 198.0 uM, Number of replicates 2.0, Standard deviation 1.8535860287294632 %) 8.29%.
`CCCC[C@H](NC(C)=O)C(=O)N[C@H](C(=O)NCc1ccc(C(N)=O)cc1)c1ccc(OCc2ccccc2)cc1`: the inhibition (PRVABC59, Concentration 49.5 uM, Number of replicates 2.0, Standard deviation 2.8803277655268693 %) worked out at 26.6%; the inhibition (PRVABC59, Concentration 99.01 uM, Number of replicates 2.0, Standard deviation 0.054514419737930774 %) was found to be 98.6%; the inhibition (PRVABC59, Concentration 198.0 uM, Number of replicates 2.0, Standard deviation 0.07632018763310308 %) was found to be 99.1%.
Consider `COc1ccc2nc(C(F)(F)F)nc(N3CCN(c4ccc(N)nc4)CC3)c2c1`, for which the inhibition runs as follows: (PRVABC59, Concentration 49.5 uM, Number of replicates 2.0, Standard deviation 0.8584962379889504 %) 14.4%; (PRVABC59, Concentration 99.01 uM, Number of replicates 2.0, Standard deviation 2.1800251715639205 %) 28%; (PRVABC59, Concentration 198.0 uM, Number of replicates 2.0, Standard deviation 1.6255789961308644 %) 43.6%.
Take `CC(C)(CO)CN1CC[C@H](c2c[nH]c3ccccc23)C1`: the inhibition came out at 6.14% (PRVABC59, Concentration 49.5 uM, Number of replicates 2.0, Standard deviation 3.1209329969075563 %); 11.2% (PRVABC59, Concentration 99.01 uM, Number of replicates 2.0, Standard deviation 4.254828207009483 %); 18.1% (PRVABC59, Concentration 198.0 uM, Number of replicates 2.0, Standard deviation 3.604090306895346 %).
With `O=C(NCC1CC1)c1cc(Cl)ccc1NS(=O)(=O)c1ccc(Oc2ccccc2Cl)cc1`, the inhibition is 43% (PRVABC59, Concentration 49.5 uM, Number of replicates 2.0, Standard deviation 1.3484995448740613 %); 40.6% (PRVABC59, Concentration 99.01 uM, Number of replicates 2.0, Standard deviation 16.06152873020096 %); 45.6% (PRVABC59, Concentration 198.0 uM, Number of replicates 2.0, Standard deviation 0.4375207024201935 %).
`O=C(O)c1cc(Cl)ccc1NS(=O)(=O)c1ccc(Oc2ccccc2Cl)cc1`: the inhibition came out at 25.6% (PRVABC59, Concentration 15.0 uM, Number of replicates 2.0, Standard deviation 1.019095961302742 %); 67% (PRVABC59, Concentration 49.5 uM, Number of replicates 2.0, Standard deviation 0.595671862422896 %); 72.9% (PRVABC59, Concentration 99.01 uM, Number of replicates 2.0, Standard deviation 0.9962463002636517 %); 64.4% (PRVABC59, Concentration 198.0 uM, Number of replicates 2.0, Standard deviation 0.4898259529465772 %).
For the compound `COC[C@@H](C)CNC(=O)c1cc(Cl)ccc1NS(=O)(=O)c1ccc(Oc2ccccc2Cl)cc1`, the inhibition turned out to be 40.8% (PRVABC59, Concentration 49.5 uM, Number of replicates 2.0, Standard deviation 0.1936300399043851 %); 39.9% (PRVABC59, Concentration 99.01 uM, Number of replicates 2.0, Standard deviation 0.11978876131329876 %); 17.9% (PRVABC59, Concentration 198.0 uM, Number of replicates 2.0, Standard deviation 0.12799289825703533 %).
`Cc1ccc(CNC(=O)c2cc(Cl)ccc2NS(=O)(=O)c2ccc(Oc3ccccc3Cl)cc2)s1`: the inhibition (PRVABC59, Concentration 49.5 uM, Number of replicates 2.0, Standard deviation 0.2822395742136887 %) turned out to be 41.1%; the inhibition (PRVABC59, Concentration 99.01 uM, Number of replicates 2.0, Standard deviation 0.310134718781715 %) worked out at 25.2%; the inhibition (PRVABC59, Concentration 198.0 uM, Number of replicates 2.0, Standard deviation 2.1364830937799217 %) is -9.71%.
Consider `CC(C)CNC(=O)c1cc(Cl)ccc1NS(=O)(=O)c1ccc(Oc2ccccc2Cl)cc1`, for which the inhibition turned out to be 58.6% (PRVABC59, Concentration 49.5 uM, Number of replicates 2.0, Standard deviation 0.3286348250544809 %); 54.7% (PRVABC59, Concentration 99.01 uM, Number of replicates 2.0, Standard deviation 0.058762822067828895 %); 37.6% (PRVABC59, Concentration 198.0 uM, Number of replicates 2.0, Standard deviation 2.167677830824169 %).
